# Source: PubChem BioAssay (several laboratories)
# EWS-Fli inh = EWS/Fli-driven NR0B1 reporter inhibitors, primary screen, A673 cells, NR0B1 luciferase, luminescence, MLPCN library. viability-normalised. inhibition, % at 12.6 µM. 350,000 tested, 0.67% active. AID 651661, 2012;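 active = mean inhibition of at least 50% after viability correction, with every replicate also passing that limit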;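 also: firefly luciferase signal divided by Alamar Blue viability fluorescence both relative to DMSO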
# EBV LMP1 NFkB = EBV LMP1-driven NF-kappaB luciferase reporter inhibitors, primary screen, cell-based, luminescence, single point. LMP1-induced NF-kappaB luciferase reporter cells. inhibition, % at 12.5 µM. 350,000 tested, 0.69% active; in the data active = inhibition above about 41%
# TROY NFkB inh = inhibitors of TROY-driven NF-kB signaling, primary screen, Q293 LMP1-TROYcd cells, NF-kB luciferase, uHTS; inhibition, % at 10 µM; AID 1347056, 2019; 360,000 tested, 0.98% active; Q293 LMP1-TROYcd NF-kB luciferase reporter, 4 h;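 active = compounds whose plate-normalised and pattern-corrected inhibition of the luciferase reporter signal at the single screening dose is 50% or more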
# LGR2 antag = inhibitors of bursicon-induced LGR2 CRE-luciferase signal, primary screen, cell-based, HEK293, CRE-luciferase reporter, bursicon stimulation | Drosophila bursicon receptor LGR2 (rickets) | bursicon-stimulated, 4 h | 380,000 tested, 0.35% active | inhibition, % at 9.99 µM;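 active = drop in luminescence signal, shown as inhibition above about 50% in the replicate tests, limit read from the data, passing the limit was not always enough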;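 also: agonist challenge used bursicon conditioned medium at about half maximal strength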
# TWEAK Fn14 block = inhibitors of TWEAK-Fn14 signaling, primary screen, luciferase reporter cells, uHTS | TWEAK-stimulated Fn14 reporter cells, luciferase luminescence, 8 h | inhibition, % at 10 µM | 360,000 tested, 2% active; in the data active = inhibition above about 50%
# Numbers stand for hits; . = inactive; / = no result given. Shown are actives, neighbours in structure and some others; about 2.6% of the full set was active somewhere.
SMILES,EWS-Fli inh,EBV LMP1 NFkB,TROY NFkB inh,LGR2 antag,TWEAK Fn14 block
COc1ccccc1OCC(=O)/C=C1/N(C)c2ccccc2C1(C)C,.,.,.,.,.
CC(NC(=O)CCNS(=O)(=O)c1cccc2nsnc12)c1ccccc1 (configuration not stated),.,.,.,.,54.1
Cc1noc(C)c1NC(=O)N(C)C[C@@H]1OCCCC[C@@H](C)Oc2ccc(NS(=O)(=O)c3ccccc3)cc2C(=O)N([C@H](C)CO)C[C@H]1C,.,/,/,.,/
COc1ccccc1NS(=O)(=O)c1cc(NC(=O)C2=NNC(=O)CC2)ccc1C,.,.,.,.,.
CCc1ccccc1NC1Nc2cc(C)nn2S1 (configuration not stated),.,.,.,.,57
COc1cccc(C(c2c(NC(=O)c3ccco3)sc(C)c2C)N2CCOCC2)c1 (configuration not stated),.,.,.,.,81.6
O=C(C[C@@H]1C=C[C@@H](NC(=O)Nc2ccccc2F)[C@@H](CO)O1)NCc1ccc(F)cc1,.,/,/,.,/
O=C(c1ccc([N+](=O)[O-])cc1)N1CCN(Cc2ccccc2)CC1,/,59,.,.,.
Cn1c(-c2ccc(F)c(F)c2)cc2onc(-c3ccccc3)c2c1=O,.,.,.,/,.
CC(C)c1ccc(NC(=O)CCNS(=O)(=O)c2cccc3nsnc23)cc1,/,.,.,.,.
Cc1ccc(C(C#N)c2ccc3c(C(F)(F)F)cc(C(F)(F)F)nc3n2)cc1 (configuration not stated),/,.,.,/,50
O=C(CC(c1ccc(F)cc1)c1ccco1)N1CCCC1 (configuration not stated),/,.,.,/,.
CC1CCCN(C(=O)COC(=O)c2n[nH]c3ccccc23)C1 (configuration not stated),/,61,.,/,.
O=C(Cc1coc2cc3c(cc12)CCC3)OCC(=O)N1CCCC1=O,.,.,59.1,.,82.9
CCN(CC)c1ccc2cc(-c3nc4ccccc4[nH]3)c(=O)oc2c1,/,.,73,/,88
O=C(Nc1ccc(N2CCN(C(=O)c3ccco3)CC2)c(Cl)c1)c1cccs1,/,.,.,/,108
COc1ccc(CNC(=O)C[C@@H]2CC[C@H]3[C@@H](COc4ccc(NC(=O)C5CC5)cc4C(=O)N3C)O2)cc1,.,/,/,.,/
CC(C)c1noc2ncc(C(=O)c3cc(Cl)cc(Cl)c3O)cc12,/,.,62.5,/,.
COc1ccc(NC(=O)/C(Cl)=C(/Cl)S(=O)(=O)Cc2ccc(C)cc2)cn1,/,87,86,/,103
C[C@@H]1CN([C@H](C)CO)C(=O)c2cc(NC(=O)CCCCCC(=O)Nc3ccccc3N)ccc2O[C@@H](C)CCCCO[C@H]1CN(C)Cc1ccc(Cl)c(Cl)c1,.,/,/,.,/
Cc1nn(C)c(C(=O)Nc2ccc(S(=O)(=O)NC34CC5CC(CC(C5)C3)C4)cc2)c1Br,/,.,51,/,.
COCCCNC(=O)C1CCC(=O)N1Cc1ccccc1Cl (configuration not stated),/,.,/,.,85
CCC(=O)N(C)C[C@H]1[C@H](c2ccccc2)[C@@H](CO)N1C(=O)Cc1ccncc1,.,/,/,.,/
Cc1cn([C@H]2C[C@H](O)[C@@H](CNC(=O)[C@H](N)Cc3cn(COCc4ccccc4)cn3)O2)c(=O)[nH]c1=O,.,.,.,.,51
Cc1c(C)n(CCc2ccccc2)c2ncnc(NCCCO)c12,.,.,.,.,.
SMILES,EWS-Fli inh,EBV LMP1 NFkB,TROY NFkB inh,LGR2 antag,TWEAK Fn14 block
C[C@H]1CN([C@@H](C)CO)C(=O)c2cc(C#CC3CCCCC3)cnc2O[C@H]1CN(C)C(=O)NC1CCCC1,.,/,/,.,/
COc1ccc(CCNC(=O)c2nnn(-c3ccc4c(c3)OCCO4)c2N)cc1OC,/,50.2,87.0,/,97.3
CC(C)n1ncc2c(C(=O)Nc3cccc(C#N)c3)cc(C3CC3)nc21,.,.,59.2,94.8,53.5
COc1ccc(-c2ccc(C(=O)Nc3cccc(F)c3)c3occc23)c(C)c1,.,/,58.4,.,.
C[C@@H]1CN([C@H](C)CO)C(=O)c2cc(NC(=O)Nc3ccc(F)cc3)ccc2O[C@@H](C)CCCCO[C@H]1CN(C)Cc1ccc(C(F)(F)F)cc1,70,/,/,.,/
CC(=O)N(C)C[C@H]1Oc2ncc(C#C[C@@H](C)O)cc2C(=O)N([C@H](C)CO)C[C@H]1C,.,/,/,.,/
COc1cc2cc(C(=O)N3CCN(c4ccccc4OC)CC3)[nH]c2cc1OC,.,53.0,.,.,.
CC(C)(C)n1ncc2c(=O)n(Cc3cccc(Cn4cnc5c(cnn5C(C)(C)C)c4=O)c3F)cnc21,.,.,.,.,82
CS(=O)(=O)c1ccc(Sc2nc3ccccc3s2)c([N+](=O)[O-])c1,/,56,.,/,99
CCCC#Cc1cnc2c(c1)C(=O)N([C@@H](C)CO)C[C@@H](C)[C@H](CN(C)C(=O)Cc1cccnc1)O2,.,/,/,.,/
Cc1cccc(Cn2cc(SCC(=O)Nc3nccs3)c3ccccc32)c1,.,82,.,.,.
CC(C)NC(=O)N(C)C[C@@H]1OCCCC[C@@H](C)Oc2ccc(NC(=O)CCC(F)(F)F)cc2C(=O)N([C@@H](C)CO)C[C@H]1C,/,/,/,.,/
O=C(O)c1ccc(-n2cncn2)c([N+](=O)[O-])c1,.,49,.,.,.
Cc1ccc2occ(/C=N/NC(=O)c3ccccc3O)c(=O)c2c1,.,.,.,.,58
CCOCCCn1cnc2c3cc(F)ccc3n(C)c2c1=O,.,57,.,.,.
C[C@H](CO)N1C[C@H](C)[C@H](CN(C)C)Oc2ccc(NC(=O)Nc3ccc4c(c3)OCO4)cc2CC1=O,.,/,/,.,/
CC1=Nc2cc(C(=O)NCCCOC(C)C)ccc2Sc2ccccc21,.,.,.,.,.
COc1cccc(CNc2nc3cc(-c4ccsc4)sc3c(=O)n2C)c1OC,.,/,.,.,81.8
COc1ccc(-n2c(C)cc(C(=O)COC(=O)c3cc(NC(=O)c4cccs4)c(OC)c(OC)c3)c2C)cc1,.,.,.,.,.
CN(C)c1ccc(CC(=O)N2CCCC(c3cc(C(=O)Nc4ccc5c(c4)OCO5)no3)C2)cc1 (configuration not stated),.,/,.,.,.
O=C(N/N=C(/CC(=O)c1cccs1)C(F)(F)F)c1ccc(O)cc1,/,49.4,.,.,.
COc1ccccc1-c1cn(CC[C@@H]2CC[C@@H](NC(=O)c3cnccn3)[C@H](CO)O2)nn1,/,/,/,.,/
C[C@@H]1CCCCO[C@H](CN(C)CC2CCCCC2)[C@H](C)CN([C@@H](C)CO)C(=O)c2cc(NS(=O)(=O)c3ccc(Cl)cc3)ccc2O1,65,/,/,.,/
Cc1ccc(Cl)cc1N1CCN(C(=O)c2cn(C)c(=O)c3c2c2ccccc2n3C)CC1,54.3,.,.,.,.
